Measurements: PubChem BioAssay AID504329 (Southern Research Specialized Biocontainment Screening …, 2011)
Screen size: about 340,000 compounds; about 1,000 (0.29%) were called active. Cut-off read from the data, not from the text of the source: inconclusive = inhibition above about 27% without an active follow-up result; inactive = below that. Only a sample is shown. Measured potencies and affinities stand elsewhere.

Experiment: H1N1 influenza NS1A inhibitors, functional cell based assay (AID 504329)
Details: percent inhibition, at 12.5 µM, active compounds read high

SMILES	inhibition
C[C@H](CO)N1C[C@H](C)[C@@H](CN(C)Cc2ccc(-c3ccccc3)cc2)Oc2c(NC(=O)Cc3ccccc3)cccc2C1=O	11.9% (inactive)
CC(=O)Nc1ccc(Br)cc1C(=O)C(=O)O	2.32% (inactive)
C=CCc1c(C)[nH]c(=O)[nH]c1=O	-3.62% (inactive)
Cc1noc(C)c1NC(=O)N(C)C[C@H]1Oc2ccc(NC(=O)NC(C)C)cc2C(=O)N([C@H](C)CO)C[C@@H]1C	-14.8% (inactive)
CCCn1c(N)c(C(=O)CSc2nnc3n2CCCCC3)c(=O)n(C)c1=O	-16.1% (inactive)
CC(C)CNS(=O)(=O)c1cc(C(=O)OC2CCOC2=O)c(Cl)cc1Cl (centres undefined)	-8.56% (inactive)
COc1ccccc1CNc1ncccc1[N+](=O)[O-]	-1.95% (inactive)
COc1ccccc1C(CNc1ncccc1[N+](=O)[O-])N(C)C (centres undefined)	-0.51% (inactive)
CC(=O)c1ccc2c(c1)C1C(Cl)C(Sc3ccccc3[N+](=O)[O-])CC1C(C(=O)O)N2 (centres undefined)	27.9% (inactive)
CC(=O)c1ccc2c(c1)C1C(Cl)C(Sc3ccccc3[N+](=O)[O-])CC1C(c1ccccc1)N2 (centres undefined)	-9.68% (inactive)
O=C(CN1CCN(C(=O)c2ccco2)CC1)Nc1ccccc1	0.71% (inactive)
CN(C)c1nc2c(c(=O)[nH]c(=O)n2C)n1CCCc1ccccc1	-3.17% (inactive)
CCc1cccc(CC)c1NC(=O)CN(CC(=O)O)CC(=O)O	5.31% (inactive)
O=C(O)CP(=O)(O)O	-2.09% (inactive)
Cn1c(=O)c2cc(S(=O)(=O)NC(C(=O)N3CCCCCC3)c3ccccc3)ccc2n(C)c1=O (centres undefined)	-3.38% (inactive)
COc1ccccc1-c1cc(C(=O)NC(C)c2ccccc2)no1 (centres undefined)	10.7% (inactive)
Clc1ccc(COc2ccccn2)c(Cl)c1	18.9% (inactive)
Cc1n[nH]c(C)c1Cc1c(F)cccc1Cl	-22.1% (inactive)
O=C(Cc1c(F)cccc1Cl)Nc1ccccn1	-10.5% (inactive)
Nc1nc(N)c(Cc2ccc(Cl)cc2Cl)c(N)n1	-5.28% (inactive)
CNc1cc(C(F)(F)F)nc(-c2ccccn2)n1	-7.32% (inactive)
Cc1nc(N)c(Cc2ccccc2F)c(N)n1	-3.84% (inactive)
N#C/C(=C/c1ccc(-c2ccc(C(=O)O)c(Cl)c2)o1)C(=O)NCC1CCCO1 (centres undefined)	9.84% (inactive)
CN(CC(=O)Nc1ccncc1)S(=O)(=O)c1ccc(Cl)cc1	4.38% (inactive)

SMILES	inhibition
CC(C)S(=O)(=O)c1cnc(N2CCOCC2)nc1N	-0.07% (inactive)
Cc1cc(C(=O)CSc2nnc(N)s2)c(C)n1Cc1cccs1	-7.01% (inactive)
CCS(=O)(=O)N(CC(=O)Nc1cccc2ccccc12)c1ccc(OC)cc1	-2% (inactive)
CC(=O)Nc1ccc(NC(=O)C(NS(=O)(=O)c2cccc3nsnc23)C(C)C)cc1 (centres undefined)	4.6% (inactive)
c1cncc(-c2cn(C[C@H]3CC[C@@H]([C@@H]4CC[C@H](Cn5cc(-c6cccnc6)nn5)O4)O3)nn2)c1	-3.65% (inactive)
c1ccc(-c2cn(C[C@H]3CC[C@@H]([C@@H]4CC[C@H](Cn5cc(-c6ccccc6)nn5)O4)O3)nn2)cc1	1.07% (inactive)
Cc1ccc(-c2cn(C[C@H]3CC[C@@H]([C@@H]4CC[C@H](Cn5cc(-c6ccc(C)cc6)nn5)O4)O3)nn2)cc1	1.46% (inactive)
c1cncc(-c2cn(C[C@H]3CC[C@H](Cn4cc(-c5cccnc5)nn4)O3)nn2)c1	-19.1% (inactive)
COc1ccc(-c2cc(C#N)nc(NN)n2)cc1	4.09% (inactive)
N/C(CSc1ccccn1)=N\OCc1c(Cl)cccc1Cl	-0.92% (inactive)
Cc1ccc(CNC(=O)CSc2ccc(-c3ccco3)nn2)cc1	0.95% (inactive)
CCC(=O)Nc1cc(-c2nn(CC(=O)N3CCCCC3)c(=O)c3ccccc23)ccc1N1CCOCC1	-7.33% (inactive)
C=CC[C@H]1C=C[C@@H](C(C(=O)OC)C(=O)OC)CN1C(C)=O	-4.78% (inactive)
COCCOC(=O)c1c(NC(=O)COC(=O)Cc2cccc(OC)c2)sc(C(N)=O)c1C	6.16% (inactive)
C/C(=N\NC(=O)c1cc2ccccc2cc1O)c1cccs1	-6% (inactive)
O=C(N/N=C/c1ccccn1)c1cc(Br)ccc1O	-2.68% (inactive)
C/C(=N/NC(=O)c1cc2ccccc2cc1O)c1ccco1	-9.07% (inactive)
C/C(=N\NC(=O)c1cc(Br)ccc1O)c1cccs1	0.04% (inactive)
CN1CCc2cc3c(c4c2C1CC41CCC(=NO)CC1)OCO3 (centres undefined)	4.88% (inactive)
C=CCOC(=O)C1=C[C@H](C2CC2)[C@@H](CCCO)[C@H](OCC)O1	-9.11% (inactive)
CC(C)/C=C/C(=O)N1CCCC(N2CCN(c3ccccc3F)CC2)C1 (centres undefined)	-4.31% (inactive)
Cc1ccccc1CSc1nn2c(=O)c(C)nnc2s1	-4.51% (inactive)
Cc1nnc2sc(SCc3ccccc3Cl)nn2c1=O	-4.7% (inactive)
COc1ccccc1NC(=O)CSc1nnc(C)s1	4.51% (inactive)

SMILES	inhibition
COc1ccc(OC)c(NC(=O)CSc2nn3c(=O)c(C)nnc3s2)c1	12.7% (inactive)
O=C(/C=N/O)NCc1ccncc1	-2.91% (inactive)
O=C(CC(NS(=O)(=O)c1ccc(Cl)cc1)c1ccco1)NCc1ccco1 (centres undefined)	-0.25% (inactive)
Cc1ccccc1NC(=S)N(Cc1cccnc1)Cc1ccco1	17% (inactive)
Cc1cc(C(=O)NCCCOC(C)C)c2ccccc2n1	5.34% (inactive)
COc1ccc(-c2csc(NC(=O)CCCc3nc4ccccc4c(=O)[nH]3)n2)cc1OC	0.34% (inactive)
N#Cc1ccc(CSc2nnc3[nH]c(=O)cc(N)n23)cc1	-7.19% (inactive)
O=C(COc1ncnc2ccccc12)NC1CCCCC1	9.63% (inactive)
COc1ccc(CC(=O)NC(C)c2nnc(SCC(=O)Nc3cc(C)ccc3OC)n2C)cc1 (centres undefined)	-9.49% (inactive)
C(=N\Nc1nncc2ccccc12)/c1ccccc1	-20.6% (inactive)
O=c1cnnc(N/N=C/c2ccccn2)[nH]1	20.5% (inactive)
Cc1csc(N/N=C/c2ccccn2)n1	7.11% (inactive)
C(=N\Nc1nc2ccccc2[nH]1)/c1ccccn1	17.1% (inactive)
Cc1cccc(/C=N/Nc2nncc3ccccc23)c1	3.05% (inactive)
O=C(N/N=C/c1ccccn1)c1ccc(N/N=C/c2ccccn2)cc1	1.09% (inactive)
C=CCn1c(SCC(=O)NCc2ccc3c(c2)OCO3)nnc1C1COc2ccccc2O1 (centres undefined)	-2.53% (inactive)
CCC(C)[C@H](NC(=O)N1CCn2c1nc1ccccc12)C(=O)NCCc1ccccc1 (some centres undefined)	4.3% (inactive)
COc1cccc(-c2ccc(NC(=O)C3CCCN(CCCn4nc(C)cc4C)C3)cc2)c1 (centres undefined)	3.69% (inactive)
N#Cc1c(C(F)(F)F)cc(-c2ccccc2)n(N)c1=O	-8.39% (inactive)
O=C(Nc1ccon1)c1ccc(Cl)c(S(=O)(=O)N2CCCCC2)c1	-6.8% (inactive)
CCc1n[nH]c(=S)n1/N=C/c1ccccn1	-4.28% (inactive)
S=c1[nH]nc(C2CCCCC2)n1/N=C/c1ccccn1	-8.07% (inactive)
COc1cccc(CNC(=O)CSc2ccc(-c3ccco3)nn2)c1	-0.85% (inactive)
Cc1ccc(CNC(=O)CSc2ccc(-c3ccccn3)nn2)cc1	14.6% (inactive)

SMILES	inhibition
O=C(CSc1ccc(-c2ccccn2)nn1)NCc1ccccc1	1.11% (inactive)
COc1cccc(CNC(=O)CSc2ccc(-c3cccs3)nn2)c1	5.92% (inactive)
O=C(O)C1CCCCC1C(=O)Nc1ccc(S(=O)(=O)N2CCCCC2)cc1 (centres undefined)	4.7% (inactive)
CCCC(C)C1(CC)C(=O)NC(=O)N=C1N (centres undefined)	-9.22% (inactive)
O=C(NCc1cccnc1)c1ccccc1NS(=O)(=O)c1ccccc1	-3.37% (inactive)
CCOC(=O)C1CCCN(c2c(N3CCN(c4ccccn4)CC3)c(=O)c2=O)C1 (centres undefined)	6.61% (inactive)
CCCCCOc1ccc(C(=O)NCCC(=O)NCCCC(=O)OCC)cc1	-5.18% (inactive)
CC1(C)CC(=O)C2=C(C1)Nc1ccccc1NC2c1ccc(F)c(F)c1 (centres undefined)	-6.87% (inactive)
O=C(O)Cc1cn(Cc2ccc(F)cc2)c2ccccc12	5.18% (inactive)
Cc1[nH][nH]c(=O)c1C(c1c(C)[nH][nH]c1=O)c1cn(Cc2ccc(Cl)c(Cl)c2)c2ccccc12	17.4% (inactive)
COc1ccc(CNc2nc3ccccc3n2CCN2CCCCC2)cc1	8.37% (inactive)
CCN(CC)c1ccc(CNc2nc3ccccc3n2CCN2CCOCC2)cc1	5.53% (inactive)
CC(C)C[C@@H](CNCC(=O)[C@H](CC(C)C)NC(=O)c1[nH]cnc1C(=O)N[C@H](CN)CC(C)C)NC(=O)c1nc[nH]c1C(=O)N[C@@H](Cc1ccccc1)C(=O)O	-21.2% (inactive)
COC(=O)c1scc(C)c1NC(=O)c1ccccc1F	-2.27% (inactive)
COc1cccc(OC)c1C(=O)Nc1nnc(-c2ccc(F)cc2)s1	-7.27% (inactive)
CCN(CC)c1ccc2nc3ccccc3[n+](CC)c2c1	25.1% (inactive)
CCN(CC)c1ccc(/C=N/N(c2ccccc2)c2ccccc2)c(O)c1	-0.39% (inactive)
N#Cc1nc(COc2cccc(Cl)c2)oc1N1CCN(c2ccccc2)CC1	-10.8% (inactive)
O=C1C(c2c(O)[nH]c3ccccc23)=Nc2ccccc21	4.56% (inactive)
CC(=O)Nc1c(O)c2ccccc2[nH]c1=O	-0.37% (inactive)
COc1ccc(CCNC(=O)c2ccc(CS(=O)(=O)Cc3cccc(C)c3)o2)cc1OC	1.57% (inactive)
O=C(CN1C(=O)c2ccccc2C1=O)Nc1cccc(Cl)c1	-5.21% (inactive)
